Assay results reported in PubChem BioAssay (EPA / NIEHS).
Results filed as inconclusive are left out. Activity calls are given as the source filed them. The calls were made as follows: active = hit-call score of the fitted dose curve at least 0.9, where 1 is the maximum; inconclusive = response in the unintended direction; inactive = score below 0.9.

The compounds below were run against Ratio of Nucleoli Translocation and Cytoplasm, AR (gene 367) (UniProt P10275) (assay: UPITT_HCI_U2OS_AR_TIF2_Nucleoli_Cytoplasm_Ratio_Agonist: University of Pittsburgh U2OS Androgen Receptor-Transcriptional Intermediary Factor 2 (AR-TIF2) Agonism High Content Imaging Assay for Ratio of Nucleoli Translocation and Cytoplasm (AID 2284000);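 also: hits raise the red nucleolar to cytoplasm ratio above vehicle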).
Excerpt: UPITT_AR_TIF2_PPIB is a cell-based, high-content imaging assay that uses U2OS, a human osteosarcoma cell line, expressing a human androgen receptor fused to red fluorescent protein and the coactivator TIF2 fused to green fluorescent protein. UPITT_HCI_U2OS_AR_TIF2_Nucleoli_Cytoplasm_Ratio_Agonist is one of four assay components measured from the UPITT_AR_TIF2_PPIB assay. It is designed to make measurements of the ratio of red fluorescence localized in the nucleolar region of the cell nucleus to red fluorescence localized in the cytoplasm as detected with high-content fluorescent imaging.Data from the assay component UPITT_HCI_U2OS_AR_TIF2_Nucleoli_Cytoplasm_Ratio_Agonist was analyzed into 1 assay endpoint. This assay endpoint, UPITT_HCI_U2OS_AR_TIF2_Nucleoli_Cytoplasm_Ratio_Agonist, was analyzed in the positive analysis fitting direction relative to DMSO as the baseline of activity. Using a type of binding reporter, measures of receptor for gain-of-signal activity can be used to understand the binding at the pathway-level as it relates to the gene AR.
Daughter plates containing 2 uL of 10 mM compounds in DMSO were prepared and replicated from the 384-well Library of Pharmacologically Active Compounds (LOPAC) master plates using the Bravo outfitted with a 384-well transfer head. Aluminum adhesive plate seals were applied with an Abgene Seal-IT 100 (Rochester, NY) plate sealer, and the plates were stored at -20 C in a Matrical MatriMinistore (Spokane, WA) automated compound storage and retrieval system. For screening, LOPAC daughter plates were withdrawn from -20C storage, thawed to ambient temperature, centrifuged 1-2 min at 50 g, and the plate seals were removed before the transfer of 98 uL of serum-free tissue culture medium (SFM) into wells using the BioTek Microflo liquid handler (BioTek, Winooski, VT) to generate a 200 uM intermediate stock concentration of library compounds (2.0% DMSO). The diluted compounds were mixed by repeated aspiration and dispensation using a 384-well P30 dispensing head on the Evolution P3 (EP3) liquid handling platform (PerkinElmer, Waltham, MA) and then 5 uL of diluted compounds was transferred to the wells of assay plates. In the LOPAC screen, compounds were individually tested at a final concentration of 20 uM (0.2% DMSO). After the diluted compounds had been transferred from the daughter plates to the primary HCS assay plates, aluminum adhesive plate seals were applied and the diluted daughter plates were stored frozen at -20C. To confirm active compounds identified in the primary screen, we withdrew the LOPAC daughter plates containing the 200 uM intermediate concentration of library compounds (2.0% DMSO) from -20C storage, thawed them to ambient temperature, centrifuged them for 1-2 min at 50 g, and removed the plate seals. A work list was generated to direct the Multiprobe Janus liquid handling platform (PerkinElmer) to cherry pick 75 uL from the wells of the diluted daughter plates that were flagged active in the primary screen and to reformat these into a 384-well plate hit confirmation daughter plate. Five microliters of primary HCS active compounds was then transferred into triplicate wells of assay plates using a 384-well P30 dispensing head on the Evolution P3 (EP3) liquid handling platform (PerkinElmer). […] Daughter plates containing 2 uL of the serially diluted compounds in DMSO were prepared and replicated from the 384-well serial dilution master plates using the Bravo outfitted with a 384-well transfer head. Aluminum adhesive plate seals were applied and plates were stored at -20C. For testing in the bioassays, daughter plates were withdrawn from -20C storage, thawed to ambient temperature, centrifuged for 1-2 min at 50 g, and the plate seals were removed before the transfer of 38 uL of SFM into wells using the BioTek Microflo liquid handler (BioTek) to generate an intermediate stock concentration of library compounds ranging from 1.95 to 500 uM (5.0% DMSO). […]

Sequence of Ratio of Nucleoli Translocation and Cytoplasm, AR (gene 367) (P10275 whole entry, looked up, the tested form may be a part): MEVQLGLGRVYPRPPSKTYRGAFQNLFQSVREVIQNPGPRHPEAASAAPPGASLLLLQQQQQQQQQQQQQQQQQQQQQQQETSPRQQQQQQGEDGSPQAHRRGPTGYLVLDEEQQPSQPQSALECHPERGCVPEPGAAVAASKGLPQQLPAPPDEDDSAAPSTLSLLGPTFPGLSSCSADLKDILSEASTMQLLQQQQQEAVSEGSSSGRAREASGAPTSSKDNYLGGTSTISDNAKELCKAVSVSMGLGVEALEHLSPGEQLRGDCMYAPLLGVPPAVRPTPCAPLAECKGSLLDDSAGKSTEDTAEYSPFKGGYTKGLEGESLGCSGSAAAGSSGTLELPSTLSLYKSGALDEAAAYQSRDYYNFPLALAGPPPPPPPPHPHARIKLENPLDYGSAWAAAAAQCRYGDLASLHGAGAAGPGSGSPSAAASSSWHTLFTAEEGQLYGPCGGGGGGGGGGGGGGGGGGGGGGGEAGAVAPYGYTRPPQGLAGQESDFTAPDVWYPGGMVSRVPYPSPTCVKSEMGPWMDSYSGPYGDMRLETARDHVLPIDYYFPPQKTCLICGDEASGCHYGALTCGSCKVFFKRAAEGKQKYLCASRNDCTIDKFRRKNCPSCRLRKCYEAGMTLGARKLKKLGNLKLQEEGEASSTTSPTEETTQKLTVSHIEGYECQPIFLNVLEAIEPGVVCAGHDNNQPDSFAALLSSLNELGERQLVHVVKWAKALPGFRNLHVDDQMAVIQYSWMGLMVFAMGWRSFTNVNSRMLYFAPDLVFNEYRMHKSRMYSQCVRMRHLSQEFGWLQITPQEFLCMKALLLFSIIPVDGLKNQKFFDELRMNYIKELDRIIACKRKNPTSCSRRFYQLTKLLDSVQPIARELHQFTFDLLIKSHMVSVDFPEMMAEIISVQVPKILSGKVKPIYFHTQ

Question: For `O=C1c2ccccc2C(=O)C1C(=O)C(c1ccccc1)c1ccc(Cl)cc1` (centres undefined), which outcome is on record?
Answer: inactive

Question: Which outcome does the source give for `O=C(O)COc1cc(Cl)c(Cl)cc1Cl` here?
Answer: inactive

Question: With `O=C(N[C@H]1CN2CCC1CC2)c1ccc2c(c1)OCCO2` as the compound, how does the outcome read?
Answer: inactive

Question: For `C=CC(Cl)CCl` (centres undefined), which outcome is on record?
Answer: inactive

Question: How did the outcome turn out when `CC(=Cc1ccccc1)[N+](=O)[O-]` was run?
Answer: inactive

Question: With `COCCl` as the compound, how does the outcome read?
Answer: inactive

Question: `CC(C)N(C(=O)CCl)c1ccccc1` was tested. Which outcome did it give?
Answer: inactive

Question: With `O=C(NC(=O)c1c(F)cccc1F)Nc1cc(Cl)c(OC(F)(F)C(F)C(F)(F)F)cc1Cl` (centres undefined) as the compound, how does the outcome read?
Answer: inactive

Question: Which outcome does the source give for `OC(Cc1ccccc1Cl)(Cn1[nH]cnc1=S)C1(Cl)CC1` (centres undefined) here?
Answer: inactive

Question: `CCOP(=S)(OCC)OP(=S)(OCC)OCC` was tested. Which outcome did it give?
Answer: inactive

Question: How did the outcome turn out when `CNC(=O)O/N=C/C(C)(C)S(C)(=O)=O` was run?
Answer: inactive

Question: How did the AC50 turn out when `O=[N+]([O-])c1ccc(Cl)c([N+](=O)[O-])c1` was run?
Answer: 13.1 µM (active)

Question: For `Cc1cc(Cl)ccc1OCCCC(=O)O`, which outcome is on record?
Answer: inactive

Question: Which outcome does the source give for `O=C(CCl)Nc1ccccc1` here?
Answer: inactive
